# Data: PubChem BioAssay (NCI)
# This is part of a sample that, as a whole, favours compounds with a hit. Of some 83,000 tested, about 20% had one in any assay.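 For each line, cells grew in 96-well plates with the test compound present at a single concentration for 48 hours.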 Values without a mark were called inactive. Active and inactive are the calls of the source. Rule for the calls: active = growth percent below 10; inactive = the rest.
# Experiments:
# Experiment in all cases: NCI-60 one-dose screen, 48 h (100 = growth as untreated, 0 = no growth, -100 = all killed)
# Conditions in all cases: 10 µM unless noted
# T-47D breast = test system: T-47D breast
# BT-549 breast = test system: BT-549 breast
# MDA-MB-435 melanoma = test system: MDA-MB-435 melanoma
# SW-620 colon = test system: SW-620 colon
# MCF7 breast = test system: MCF7 breast
# HCC-2998 colon = test system: HCC-2998 colon
# KM12 colon = test system: KM12 colon
# HCT-116 colon = test system: HCT-116 colon
SMILES,growth (T-47D breast),growth (BT-549 breast),growth (MDA-MB-435 melanoma),growth (SW-620 colon),growth (MCF7 breast),growth (HCC-2998 colon),growth (KM12 colon),growth (HCT-116 colon)
c1ccc(-c2nnc(-c3c[nH]c4ncccc34)s2)cc1,40.5%,95.3%,94.8%,104%,54.1%,111%,93.2%,–
O=C1Nc2ccccc2/C1=C/C(=O)c1ccc(N2CCCC2)cc1,40.5%,107%,-51.9% (active),5.46% (active),17.8%,77.9%,15.1%,103%
CC[C@]12C=CCN3CC[C@@]4(c5ccc(OC)cc5N(C)[C@H]4[C@@](O)(C(=O)OC)[C@@H]1OC(=O)CCC(=O)O[C@H]1CC[C@H]4[C@@H]5CCC6=CC(=O)CC[C@@H]6[C@H]5CC[C@]14C)[C@@H]32,21.6% [100 µM],-8.65% [100 µM] (active),7.01% [100 µM] (active),11.1% [100 µM],11.7% [100 µM],3.12% [100 µM] (active),6.43% [100 µM] (active),–
c1coc2occoc=2o1,98%,104%,102%,110%,104%,108%,–,–
Cc1c(Cn2cc(COc3ccc(Br)cc3)nn2)c(C)c(Cn2cc(COc3ccc(Br)cc3)nn2)c(C)c1Cn1cc(COc2ccc(Br)cc2)nn1,70.2%,97.1%,98.7%,85%,90%,114%,99.8%,–
O=C(N/N=C/c1ccc([N+](=O)[O-])cc1)c1ccc(Br)o1,131%,109%,108%,104%,71.2%,107%,126%,–
COc1ccc(CC(C#N)c2ccc(Cl)cc2)cc1 (stereo not given),98.2%,74.9%,0.297% (active),49%,75%,61.6%,–,–
Cc1ccc(-c2cc(-c3ccc(C)cc3)nc(N3CCN(CCNc4ccnc5cc(Cl)ccc45)CC3)n2)cc1,71.8%,67.6%,23.3%,-29.1% (active),15.5%,16.6%,31.9%,–
O=C(N=c1n(-c2ccccc2)nc2n1CCN2C1=NCCN1C(=O)c1ccc(Cl)cc1)c1ccc(Cl)cc1,50.1%,59.6%,70.5%,68.3%,46%,85.8%,60.7%,39.1%
COc1ccc(-c2cc(-c3ccc(Cl)cc3)nc(NCCCCNc3ccnc4cc(Cl)ccc34)n2)cc1,78.1%,85.5%,93.8%,-61.8% (active),-69.3% (active),26.1%,76.2%,–
CC(=O)OC[C@]12CC[C@@H]([C@@H](C)C(N)=O)[C@@H]1[C@H]1CC[C@@H]3[C@@]4(C)CC[C@H](OC(C)=O)C(C)(C)[C@@H]4CC[C@@]3(C)[C@]1(C)CC2,-8.82% [100 µM] (active),-55.1% [100 µM] (active),-63.8% [100 µM] (active),-55.1% [100 µM] (active),-45.6% [100 µM] (active),-68.1% [100 µM] (active),-62.1% [100 µM] (active),-84.2% [100 µM] (active)
COc1cc(Cl)cc(-c2nn(C(=O)NS(=O)(=O)c3ccccc3)cc2-c2ccncc2)c1,92.5%,36.9%,91%,114%,99.8%,–,102%,93.7%
C[C@H]1[C@H](C)CC[C@]2(C(=O)O)CC[C@]3(C)C(=CC[C@@H]4[C@@]5(C)C/C(=C/c6cccnc6)[C@H](O)C(C)(C)[C@@H]5CC[C@]43C)[C@H]12,15.2% [100 µM],-7.55% [100 µM] (active),7.2% [100 µM] (active),14.9% [100 µM],3.47% [100 µM] (active),-8.19% [100 µM] (active),-37.1% [100 µM] (active),-24.6% [100 µM] (active)
CCOC(=O)c1nn(C2CCCCO2)c2ccc(NC(=O)CN3CCCC3)cc12 (stereo not given),102%,94.3%,102%,97.2%,95.9%,101%,103%,–
C=C(C)[C@@H]1CC[C@]2(COC(=O)c3ccccc3C(=O)O)CC[C@]3(C)[C@H](CC[C@@H]4[C@@]5(C)CC[C@H](OC(=O)c6ccccc6C(=O)O)C(C)(C)[C@@H]5CC[C@]43C)[C@@H]12,39.6% [100 µM],28.1% [100 µM],30.8% [100 µM],41.7% [100 µM],48.6% [100 µM],4.42% [100 µM] (active),11.8% [100 µM],–
COc1ccc(-c2nc3ccccn3c2/C=C/C(=O)c2cc(OC)c(OC)c(OC)c2)cc1OC,2.52% (active),-0.101% (active),20.3%,14.6%,4.01% (active),16.4%,3.9% (active),10.3%
ClC1=C(Cl)C(Cl)=C(Cl)C1=Cc1ccccc1,-26.4% (active),-82.1% (active),-54% (active),-56.2% (active),-29.3% (active),-82.8% (active),-84.7% (active),-99% (active)
O=C(NNc1ccc(-c2ccccc2)nn1)c1ccc(F)cc1,88.7%,95.1%,100%,100%,91%,102%,102%,103%
COc1cc(C)cc2oc3oc(=O)c(-c4nc5ccccc5s4)cc3c(=O)c12,91.2%,92.7%,95.3%,83.9%,84.7%,109%,93.1%,–
CCOc1ccc(S(=O)(=O)Nc2ccc3c(c2)N(S(=O)(=O)CC)CCC3)cc1,68.1%,95.2%,78.8%,68.3%,44.9%,78.2%,77%,–
COc1ccc2nc3cc(Cl)ccc3c(Nc3ccc(O)c(CN4CCCC4)c3)c2c1,35.8%,79.2%,-61.5% (active),-65.7% (active),43.4%,–,19.2%,-45% (active)
COc1c(C(C)=O)c(OCCCCOc2c(C(C)=O)c(OC)c3ccoc3c2OC)c(OC)c2occc12,23%,98.8%,57.9%,93.4%,64.4%,76.7%,50.4%,–
COc1cc(OC)c(/C=C/C(=O)c2c(N)cc(OC)cc2OC)c(OC)c1,49.9%,19.3%,-27.3% (active),15%,25%,29.4%,11.5%,–
CCOC(=O)c1c[nH]n2c(=S)ncnc12,98.7%,108%,–,112%,96.3%,112%,99.9%,101%
O=c1[nH]cnc2c1ccn2C1OC(CO)C(O)C1O (stereo not given),54.1%,75.8%,–,33.5%,24.9%,69.3%,75.1%,54.9%
C[n+]1cccc(NC(=O)c2ccc3ccc4ccc(C(=O)Nc5ccc[n+](C)c5)nc4c3n2)c1,12%,90.4%,67.8%,56%,54%,42%,42.2%,–
CCOC(=O)COc1c(C)cc(SSc2cc(C)c(OCC(=O)OCC)c(C)c2)cc1C,91.3%,–,114%,99.5%,92.6%,112%,–,104%
CCOC(=O)Nc1ccc2c(c1)/C(=N\NC(=S)NC)c1ccccc1-2,66.7%,94%,–,93.6%,74.6%,88.2%,71%,87.6%
